Laboratory results as given in PubChem BioAssay (Tox21).
Results filed as inconclusive are left out. Entries that show only a call come without a potency. The source made the active and inactive calls. Unless noted, the call rests on the fitted dose curve.

What was measured:
[1] = Nuclear factor erythroid 2-related factor 2/antioxidant responsive element (Nrf2/ARE) small molecule agonists: qHTS cell viability counter screen in human keratinocytes (AID 1919968; active means well fitted curve in the direction sought with a large enough effect in the repeat runs; an effect the other way counts as inactive or inconclusive; further: nearly all actives have a fitted effect of over 55% in size)
Procedure, shortened: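 CellTiter-Fluor fluorescence, read 1 h after reagent, gave viability in the same wells as the ARE-luciferase assay. KeratinoSens cells (1,500/well) had 23 h compound exposure at 37 C/5% CO2 following 5 h plating.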

[2] = Nuclear factor erythroid 2-related factor 2/antioxidant responsive element (Nrf2/ARE) small molecule agonists: luciferase reporter gene qHTS assay in human keratinocytes (AID 1919969); further: nearly all actives have a fitted effect of over 35% in size
[3] = biological target: Gonadotropin-releasing hormone receptor (Homo sapiens) (UniProt P30968); assay: Human gonadotropin-releasing hormone receptor (GnRHR) small molecule agonists, calcium flux assay in GnRHR-HEK293 cells (AID 1920063); further: nearly all actives have a fitted effect of over 35% in size
Chain of Gonadotropin-releasing hormone receptor (Homo sapiens) (P30968 whole entry, looked up): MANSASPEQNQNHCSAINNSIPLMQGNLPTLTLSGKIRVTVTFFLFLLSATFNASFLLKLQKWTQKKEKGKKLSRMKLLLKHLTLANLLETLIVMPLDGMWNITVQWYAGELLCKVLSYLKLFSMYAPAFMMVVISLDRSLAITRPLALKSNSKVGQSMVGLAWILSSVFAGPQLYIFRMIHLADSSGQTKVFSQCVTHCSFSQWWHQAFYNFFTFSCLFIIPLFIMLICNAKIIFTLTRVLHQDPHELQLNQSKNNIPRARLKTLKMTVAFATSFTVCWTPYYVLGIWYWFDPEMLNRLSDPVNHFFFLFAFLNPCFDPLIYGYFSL
Procedure, shortened: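 Agonist mode: compounds at 15 concentrations, in triplicate, went onto calcium dye-loaded GnRHR-HEK293 cells. Intracellular calcium was then followed as 480/540 nm fluorescence at 1 s intervals over 3 min.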

[4] = biological target: KiSS-1 receptor (Homo sapiens) (UniProt Q969F8); assay: Human kisspeptin (KISS1R) small molecule agonists, calcium flux assay in KISS1R-HEK293 cells (AID 1920064; active means well fitted curve in the direction sought with a large enough effect in the repeat runs; an effect the other way counts as inactive or inconclusive)
Chain of KiSS-1 receptor (Homo sapiens) (Q969F8 whole entry, looked up): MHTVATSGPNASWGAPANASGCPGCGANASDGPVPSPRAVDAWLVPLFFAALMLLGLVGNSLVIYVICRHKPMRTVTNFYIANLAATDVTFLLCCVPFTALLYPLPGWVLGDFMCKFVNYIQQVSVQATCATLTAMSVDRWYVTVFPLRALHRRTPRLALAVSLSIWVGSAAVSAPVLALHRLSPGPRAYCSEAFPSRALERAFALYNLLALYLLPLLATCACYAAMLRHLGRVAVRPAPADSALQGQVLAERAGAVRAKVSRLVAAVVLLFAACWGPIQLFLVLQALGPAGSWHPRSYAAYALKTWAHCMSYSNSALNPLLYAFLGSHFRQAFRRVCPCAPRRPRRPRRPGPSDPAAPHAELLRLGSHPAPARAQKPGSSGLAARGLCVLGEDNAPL
Procedure, shortened: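 Agonist mode: intracellular calcium rise tracked at 1 s intervals over 3 min (480/540 nm) immediately after compound addition to dye-loaded KISS1R-HEK293 stable cells. Each compound tested at 15 concentrations in triplicate.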

[5] = G protein-coupled receptor (GPCR) small molecule agonists, calcium flux assay: HEK293 wild type cell line counter screen (AID 1920065)
Procedure, shortened: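 Calcium flux counter screen: compound added in agonist mode at 15 concentrations in triplicate to dye-loaded parental HEK293 cells. Fluorescence (480/540) read kinetically for 3 min; ATP served as positive control.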

[6] = p53 small molecule agonists, cell-based qHTS assay with human liver microsomes (AID 1963577);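 further: p53 response element beta-lactamase reporter cells with liver microsomes plus NADPH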
Procedure, shortened: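 In this qHTS, p53 response-element beta-lactamase cells receive test compound together with a microsome/NADPH activating system (0.5 mg/mL final each) and are incubated 16 h at 37 C before LiveBLAzer fluorescence detection.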

[7] = p53 small molecule agonists, cell-based qHTS assay with rat liver microsomes (AID 1963578)
Procedure, shortened: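 Agonist mode in p53RE-bla reporter cells, with compounds co-incubated 16 h at 37 C alongside 0.5 mg/mL rat liver microsomes and 0.5 mg/mL NADPH (final), followed by a 2 h LiveBLAzer detection step.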

[8] = p53 small molecule agonists, cell-based qHTS assay with human liver microsomes: qHTS cell viability counter screen (AID 1963579); further: nearly all actives have a fitted effect of over 45% in size
Procedure, shortened: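 Metabolically activated exposure: compounds, human liver microsomes and NADPH (0.5 mg/mL final apiece) were added to p53RE-bla cells seeded 5 h earlier, left 16 h at 37 C, and then assessed for viability by CellTiter-Glo luminescence.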

[9] = p53 small molecule agonists, cell-based qHTS assay with rat liver microsomes: qHTS cell viability counter screen (AID 1963580); further: nearly all actives have a fitted effect of over 45% in size
Procedure, shortened: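 Rat liver microsome (0.5 mg/mL final) and NADPH (0.5 mg/mL final) co-incubation with compounds for 16 h at 37 C on HCT-116 p53RE-bla cells; cytotoxicity taken from intracellular ATP luminescence.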

[10] = p53 small molecule agonists, cell-based qHTS assay: qHTS cell viability counter screen (AID 1963581); further: nearly all actives have a fitted effect of over 45% in size
Procedure, shortened: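 Counter screen read by CellTiter-Glo luminescence (ATP content, 30 min at room temperature), run in the same wells as the beta-lactamase reporter read. HCT-116 p53RE-bla cells saw compounds for 16 h at 37 C.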

[11] = p53 small molecule agonists, cell-based qHTS assay (AID 1963582; active means well fitted activation curve with a large enough effect in the signal ratio in the repeat runs, not every such curve was filed as active; the % refers to the signal ratio)
Procedure, shortened: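 Read-out is beta-lactamase FRET fluorescence after 2 h at room temperature with LiveBLAzer B/G substrate. p53 response element-bla cells were treated 16 h at 37 C with compounds in DMSO, added 5 h after seeding.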

[12] = biological target: 5-hydroxytryptamine receptor 2A (Homo sapiens) (UniProt P28223); assay: 5-hydroxytryptamine receptor 2A (HTR2A) small molecule antagonists, cell-based qHTS assay (AID 1963586); further: nearly all actives have a fitted effect of over 45% in size; further: potency means the concentration at half of the fitted maximal effect
Chain of 5-hydroxytryptamine receptor 2A (Homo sapiens) (P28223 whole entry, looked up): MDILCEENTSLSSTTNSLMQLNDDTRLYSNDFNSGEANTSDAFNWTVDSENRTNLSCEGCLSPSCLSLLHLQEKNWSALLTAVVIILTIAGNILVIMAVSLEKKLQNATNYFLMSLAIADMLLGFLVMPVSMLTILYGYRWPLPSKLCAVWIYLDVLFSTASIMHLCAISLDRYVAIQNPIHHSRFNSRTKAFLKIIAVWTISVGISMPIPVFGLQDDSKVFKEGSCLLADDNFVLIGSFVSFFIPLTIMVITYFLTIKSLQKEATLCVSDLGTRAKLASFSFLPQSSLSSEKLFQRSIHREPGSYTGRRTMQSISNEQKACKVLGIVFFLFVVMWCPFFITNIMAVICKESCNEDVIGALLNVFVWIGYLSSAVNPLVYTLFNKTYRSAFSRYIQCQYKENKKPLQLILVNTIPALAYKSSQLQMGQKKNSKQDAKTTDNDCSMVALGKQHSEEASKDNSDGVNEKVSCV
Procedure, shortened: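 CHO cells stably expressing human HTR2A were plated for 18 h at 37 C, then loaded with calcium dye for 1 h. Compounds were preincubated 5 min at room temperature before DOI (4 nM solution) was added. Kinetic fluorescence was read for 3 min.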

[13] = biological target: 5-hydroxytryptamine receptor 2A (Homo sapiens) (UniProt P28223); assay: 5-hydroxytryptamine receptor 2A (HTR2A) small molecule agonists, cell-based qHTS assay (AID 1963587); further: nearly all actives have a fitted effect of over 30% in size
Procedure, shortened: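 Kinetic calcium-flux fluorescence (2 min, 1 sec intervals) after compound addition in agonist mode. HTR2A-CHO cells were cultured 18 h, then dye-loaded 1 h at 37 C.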

[14] = biological target: Muscarinic acetylcholine receptor M1 (Homo sapiens) (UniProt P11229); assay: Cholinergic receptor muscarinic 1 (CHRM1) small molecule antagonists, cell-based qHTS assay (AID 1963588); further: nearly all actives have a fitted effect of over 40% in size
Chain of Muscarinic acetylcholine receptor M1 (Homo sapiens) (P11229 whole entry, looked up): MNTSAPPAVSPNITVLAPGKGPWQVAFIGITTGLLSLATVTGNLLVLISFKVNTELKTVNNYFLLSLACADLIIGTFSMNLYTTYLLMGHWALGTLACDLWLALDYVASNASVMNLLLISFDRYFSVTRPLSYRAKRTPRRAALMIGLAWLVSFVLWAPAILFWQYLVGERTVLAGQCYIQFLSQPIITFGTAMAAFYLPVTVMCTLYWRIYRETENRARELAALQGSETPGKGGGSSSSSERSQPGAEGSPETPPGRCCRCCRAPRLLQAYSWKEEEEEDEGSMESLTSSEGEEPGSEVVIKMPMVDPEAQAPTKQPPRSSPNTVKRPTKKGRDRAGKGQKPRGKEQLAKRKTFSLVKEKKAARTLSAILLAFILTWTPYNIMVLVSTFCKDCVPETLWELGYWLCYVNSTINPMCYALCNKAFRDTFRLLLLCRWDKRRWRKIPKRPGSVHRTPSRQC
Procedure, shortened: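 Compounds were tested at 15 concentrations in three independent runs. Dye-loaded CHRM1-CHO cells were exposed 5 min at room temperature before stimulation by acetylcholine added at 50nM. Intracellular calcium was read kinetically on FDSS for 3 min.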

[15] = biological target: Muscarinic acetylcholine receptor M1 (Homo sapiens) (UniProt P11229); assay: Cholinergic receptor muscarinic 1 (CHRM1) small molecule agonists, cell-based qHTS assay (AID 1963589); further: nearly all actives have a fitted effect of over 35% in size
Procedure, shortened: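 Agonist-mode calcium-flux screen: compounds at 15 concentrations, three independent runs, were pin-transferred onto dye-loaded human CHRM1-CHO cells. Fluorescence was then recorded kinetically every second over minutes.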

[16] = cAMP Responsive Elements (CRE) small molecule agonists, cell-based qHTS assay (AID 1963590)
Procedure, shortened: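 Agonist mode: compound added to CRE-bla HEK 293T cells (2,000/well, 18 h after plating) for 3 h at 37 C/5% CO2. Reporter activity detected via FRET beta-lactamase substrate, 2 h room-temperature loading.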

[17] = cAMP Responsive Elements (CRE) small molecule antagonists, cell-based qHTS assay (AID 1963591; active means well fitted inhibition curve with a large enough effect in the signal ratio in the repeat runs, not every such curve was filed as active; the % refers to the signal ratio)
Procedure, shortened: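 Antagonist mode: compounds are added alongside the adenylyl cyclase activator NKH477 (0.25 uM final) to CRE-bla HEK293T cells for 3 h. LiveBLAzer FRET substrate, 2 h at room temperature, reports bla expression.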

[18] = biological target: Beta-2 adrenergic receptor (Homo sapiens) (UniProt P07550); assay: Adrenergic beta2 receptor (ADRB2) small molecule antagonists, cell-based qHTS assay (AID 1963592); further: series mostly up to about 92 µM; nearly all actives have a fitted effect of over 50% in size
Chain of Beta-2 adrenergic receptor (Homo sapiens) (P07550 whole entry, looked up): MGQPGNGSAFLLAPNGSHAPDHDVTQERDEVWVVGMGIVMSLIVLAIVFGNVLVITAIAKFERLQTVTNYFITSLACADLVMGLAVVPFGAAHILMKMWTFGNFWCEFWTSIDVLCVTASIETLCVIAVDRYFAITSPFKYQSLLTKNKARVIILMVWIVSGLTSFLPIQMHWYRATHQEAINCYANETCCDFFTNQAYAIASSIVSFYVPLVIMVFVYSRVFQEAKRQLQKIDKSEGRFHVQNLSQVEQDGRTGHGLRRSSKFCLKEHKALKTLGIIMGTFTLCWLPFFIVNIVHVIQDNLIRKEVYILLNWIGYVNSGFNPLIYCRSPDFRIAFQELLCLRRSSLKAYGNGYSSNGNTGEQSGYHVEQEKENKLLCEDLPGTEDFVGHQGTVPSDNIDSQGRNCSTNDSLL
Procedure, shortened: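 Assay format: CHO-ADRB2 cells, 18-20hr seeding at 37C/5% CO2, then compound plus 1nM isoproterenol agonist mix for 0.5hr RT. Homogeneous time-resolved fluorescence cAMP detection after 1hr, expressed as 665/615 nm ratio.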

[19] = biological target: D(2) dopamine receptor (Homo sapiens) (UniProt P14416); assay: Dopamine D2 receptor (DRD2) small molecule antagonists, cell-based qHTS assay (AID 1963595; active means well fitted inhibition curve with a large enough effect in the signal ratio in the repeat runs, with a control signal flat; the % refers to the signal ratio)
Chain of D(2) dopamine receptor (Homo sapiens) (P14416 whole entry, looked up): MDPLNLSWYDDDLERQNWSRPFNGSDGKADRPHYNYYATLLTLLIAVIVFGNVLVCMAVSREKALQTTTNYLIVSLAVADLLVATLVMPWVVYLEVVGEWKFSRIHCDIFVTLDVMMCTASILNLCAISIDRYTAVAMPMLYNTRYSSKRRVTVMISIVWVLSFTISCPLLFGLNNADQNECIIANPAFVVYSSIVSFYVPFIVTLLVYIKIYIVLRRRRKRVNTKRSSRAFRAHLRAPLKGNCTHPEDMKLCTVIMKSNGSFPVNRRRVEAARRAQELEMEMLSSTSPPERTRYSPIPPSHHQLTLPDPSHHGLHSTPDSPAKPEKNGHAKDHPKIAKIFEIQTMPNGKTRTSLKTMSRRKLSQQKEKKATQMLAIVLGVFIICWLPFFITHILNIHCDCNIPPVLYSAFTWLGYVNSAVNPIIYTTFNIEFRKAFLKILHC
Procedure, shortened: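 HEK293 cells stably expressing DRD2, preincubated with 0.1 mM Ro20-1724 and compounds 10 min, were stimulated with 200 nM NKH477 plus 12 nM quinpirole for 30 min at room temperature; cAMP measured by HTRF (665/620 nm).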

[20] = biological target: D(2) dopamine receptor (Homo sapiens) (UniProt P14416); assay: Dopamine D2 receptor (DRD2) small molecule agonists, cell-based qHTS assay (AID 1963594); further: nearly all actives have a fitted effect of over 35% in size
Procedure, shortened: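 cAMP accumulation in DRD2-HEK293 cells measured by HTRF after 1 h detection; compounds added 10 min before NKH477 (200nM […]) forskolin-analogue stimulation, 30 min at room temperature, with Ro20-1724 present at 0.1 mM final.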

COCCCC/C(=N\OCCN)c1ccc(C(F)(F)F)cc1
Potency [1]: inactive | Potency [2]: inactive | Potency [3]: inactive | Potency [4]: inactive | Potency [5]: inactive | Potency [6]: inactive | Potency [7]: inactive | Potency [8]: inactive | Potency [9]: inactive | Potency [10]: inactive | Potency [11]: inactive | Potency [12]: inactive | Potency [13]: inactive | Potency [14]: inactive | Potency [15]: inactive | Potency [16]: inactive | Potency [17]: inactive | Potency [18]: inactive | Potency [19]: inactive

CC(COC(=O)c1ccccc1)OC(=O)c1ccccc1 (centres undefined)
Potency [1]: inactive | Potency [2]: inactive | Potency [3]: inactive | Potency [4]: inactive | Potency [5]: inactive | Potency [6]: inactive | Potency [7]: inactive | Potency [8]: inactive | Potency [9]: inactive | Potency [10]: inactive | Potency [11]: inactive | Potency [12]: inactive | Potency [13]: inactive | Potency [14]: inactive | Potency [15]: inactive | Potency [16]: inactive | Potency [17]: inactive | Potency [18]: inactive | Potency [19]: inactive

CCOC(=O)c1cccc(N)c1
Potency [1]: inactive | Potency [2]: inactive | Potency [3]: inactive | Potency [4]: inactive | Potency [5]: inactive | Potency [6]: inactive | Potency [7]: inactive | Potency [8]: inactive | Potency [9]: inactive | Potency [10]: inactive | Potency [11]: inactive | Potency [12]: inactive | Potency [13]: inactive | Potency [14]: inactive | Potency [15]: inactive | Potency [16]: inactive | Potency [17]: inactive | Potency [18]: inactive | Potency [19]: inactive

O=Cc1ccc(C(=O)O)cc1
Potency [1]: inactive | Potency [2]: inactive | Potency [3]: inactive | Potency [4]: inactive | Potency [5]: inactive | Potency [6]: inactive | Potency [7]: inactive | Potency [8]: inactive | Potency [9]: inactive | Potency [10]: inactive | Potency [11]: inactive | Potency [12]: inactive | Potency [13]: inactive | Potency [14]: inactive | Potency [15]: inactive | Potency [16]: inactive | Potency [17]: inactive | Potency [18]: inactive | Potency [19]: inactive

CC12CC3CC(C)(C1)CC(N)(C3)C2
Potency [1]: inactive | Potency [2]: inactive | Potency [3]: inactive | Potency [4]: inactive | Potency [5]: inactive | Potency [6]: inactive | Potency [7]: inactive | Potency [8]: inactive | Potency [9]: inactive | Potency [10]: inactive | Potency [11]: inactive | Potency [12]: inactive | Potency [13]: inactive | Potency [14]: inactive | Potency [15]: inactive | Potency [16]: inactive | Potency [17]: inactive | Potency [18]: inactive | Potency [19]: inactive

COc1nc(N)nc2nc[nH]c12
Potency [1]: inactive | Potency [2]: inactive | Potency [3]: inactive | Potency [4]: inactive | Potency [5]: inactive | Potency [6]: inactive | Potency [7]: inactive | Potency [8]: inactive | Potency [9]: inactive | Potency [10]: inactive | Potency [11]: inactive | Potency [12]: inactive | Potency [13]: inactive | Potency [14]: inactive | Potency [15]: inactive | Potency [16]: inactive | Potency [17]: inactive | Potency [18]: inactive | Potency [20]: inactive | Potency [19]: inactive

CC(C)(C)c1nnc(NS(=O)(=O)c2ccc(N)cc2)s1
Potency [1]: inactive | Potency [2]: inactive | Potency [3]: inactive | Potency [4]: inactive | Potency [5]: inactive | Potency [6]: inactive | Potency [7]: inactive | Potency [8]: inactive | Potency [9]: inactive | Potency [10]: inactive | Potency [11]: inactive | Potency [12]: 7.29 µM (active) | Potency [13]: inactive | Potency [14]: inactive | Potency [15]: inactive | Potency [16]: inactive | Potency [17]: inactive | Potency [18]: inactive | Potency [20]: inactive | Potency [19]: inactive

O=C1C(c2[nH]c3ccc(S(=O)(=O)O)cc3c2O)=Nc2ccc(S(=O)(=O)O)cc21
Potency [1]: inactive | Potency [2]: inactive | Potency [3]: inactive | Potency [4]: inactive | Potency [5]: inactive | Potency [6]: inactive | Potency [7]: inactive | Potency [8]: inactive | Potency [9]: inactive | Potency [10]: inactive | Potency [11]: inactive | Potency [12]: inactive | Potency [13]: inactive | Potency [14]: inactive | Potency [15]: inactive | Potency [16]: inactive | Potency [17]: inactive | Potency [18]: inactive | Potency [19]: inactive
